# Source: PubChem (Broad Institute)
# A1 inh – inhibitors of A1; MEF A1-2A-BIM cells, caspase-Glo luminescence, 3 h; percent of clofoctol signal, DMSO as zero; caspase activation, % (test concentration not listed); hit rate 0.51% among 21,000; AID 2241;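 active means most replicate scores above 10, or exactly half above 10 with mean activity above 10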;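 further: effector caspase 3 and 7 activity cleaving a DEVD luciferin substrate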
# * = called active by the depositor. This excerpt belongs to a sample that is enriched for hits.
SMILES,A1 inh
CC1=C(c2ccc(C)cc2)S(=O)(=O)NC1=NC(C)C12CC3CC(CC(C3)C1)C2 (configuration not stated),0
N#Cc1c(-c2ccccc2)cc(-c2ccccc2)nc1SCC(O)CS(=O)Cc1ccccc1 (configuration not stated),-1
CC1CC(=O)c2c(ccc3c2C(=O)c2c(O[C@@H]4O[C@@H](C)[C@H](O)[C@@H](O)[C@H]4O)cccc2C3=O)C1 (some centres not stated),1
Cc1cc(C)c(C#N)c(Sc2ncnc3c2nnn3Cc2ccccc2)n1,9.8*
COc1ccc(/C=C/C(=O)OC2CCCCC2)cc1,0
Cc1cc(C)c(C#N)c(SCc2ccccc2)n1,0
Cc1oc(C(C)(C)C)cc1C(=O)NCc1ccc(C(=O)O)o1,0
Cc1cc(C)cc(NC(=O)Cn2c(=O)c3cccn3c3ccccc32)c1,56*
CCOC(=O)C1CCN(c2cc(C(F)(F)F)nc3ccc(C)cc23)CC1,-1
CCOC(=O)C(C)N1C(=O)S/C(=C/c2ccc(-c3ccccc3C(=O)O)o2)C1=O (configuration not stated),1
CCCc1c(C(=O)NC2CCN(Cc3ccccc3)CC2)cnn1-c1ccccc1,0
CCc1ccc(OCCCn2cc(/C=C3/C(=N)N4C=CSC4=NC3=O)c3ccccc32)cc1,0
COc1ccc(OC)c(CCN=C2NS(=O)(=O)C(c3ccc(C)cc3)=C2C)c1,1
CCc1ccc[n+](OC(=O)N(CC)CC)c1,0
O=C(CSc1nc2ccccc2o1)NCC12CC3CC(CC(C3)C1)C2,0
COC(=O)Cn1c(=O)c2cccn2c2ccccc21,1
CCCc1cc(=O)oc2cc3occ(-c4ccccc4)c3cc12,1
COc1cc2c(cc1OC)C1C(C)C(=O)C3=C(CSCC3=O)N1CC2 (configuration not stated),0
COc1ccc(CC(=O)Nc2ccc(-c3cnco3)cc2)cc1OC,0
CC(C)NC(=O)Cn1cc2c(n1)CCCC2,0
Cc1cc(C)c(C#N)c(SCSCc2ccccc2)n1,-1
CCOC(CCn1c(SCc2cc(=O)n3ccccc3n2)nc2ccccc2c1=O)OCC,-1
CCN(CC)c1c(C#N)c(SCC(=O)c2cccs2)cc2c1CCCC2,0
CC(=O)Oc1ccccc1C(=O)N1CCc2ccccc21,1
COc1ccc(/C=C2\SC(N(C)c3ccc(Cl)cc3)=NC2=O)c(OC)c1OC,0
SMILES,A1 inh
CSc1ccc(CCNC(=O)c2ccc3snnc3c2)cc1,-1
CCN1CCCC1CNC(=O)c1ccc2c(=O)n3c(nc2c1)CCCCC3 (configuration not stated),0
COc1ccc2[nH]c3c(=O)n(Cc4ccc(C(=O)NCCc5ccc(C)cc5)cc4)c(=S)[nH]c3c2c1,112*
O=C(/C=C/Oc1ccc(Cl)cc1)c1ccc(Br)cc1,11*
O=C(COC(=O)c1ccc(Br)cc1)c1ccc(Br)cc1,-1
COc1cccc2c1C(=O)c1c(O)c3c(c(O)c1C2=O)C[C@@](O)(C(C)=O)C[C@@H]3O[C@H]1C[C@H](N)[C@H](O)[C@H](C)O1,15*
O=C(Nc1ccccc1)c1scc2c1CCCC2,-7
NNC(=O)CNC(=O)C1COc2ccccc2O1 (configuration not stated),0
O=C(NCC1CCCO1)c1ccc(Cn2c(=S)[nH]c3ccccc3c2=O)cc1 (configuration not stated),1
COc1ccc2[nH]c3c(=O)n(CC(=O)N4CCN(c5ccc(F)cc5)CC4)c(=S)[nH]c3c2c1,4
CCCC(=O)N1CCc2cc(OC)c(OC)cc2C1COc1ccc(OC)cc1 (configuration not stated),0
CCC1CN2CCc3cc(OC)c(OC)cc3[C@@H]2C[C@@H]1C[C@H]1NCCc2cc(OC)c(OC)cc21 (some centres not stated),17*
Clc1ccc(C=Nc2ccc3c(c2)OCCOCCOCCO3)c(Cl)c1,2
CC1=C(c2ccc(C)cc2)S(=O)(=O)NC1=NC1CCN(Cc2ccccc2)CC1,9.6*
COc1ccc(-c2nsc(SCC(=O)c3ccc(Cl)cc3)n2)cc1,-1
C=CCNS(=O)(=O)c1ccc(C)cc1,1
CCc1ccc2[nH]c(C(=O)NCCc3ccccc3)cc2c1,1
COc1cccc(NC(=O)Cn2c(=O)c3cccn3c3ccccc32)c1,0
